Here are results for 67 sequences from PubChem BioAssay AID1347423 (Functional Genomics Laboratory (NCATS/FGL), 2020).

Out of some 52,000 sequences screened, about 210 (0.4%) were called active. The full list was thinned out, with actives kept by preference. Unmarked numbers belong to inactive results.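 How the source made its calls: active means gene whose silencing raises cell survival under the drug, median off-target-corrected z-score across its silencing RNAs 2 or more; inactive means the rest.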

A short description of the test: Resistance to Poly (ADP-Ribose) Polymerase inhibitor: Gene Identification via Genome-wide siRNA Screen. The following applies: mouse BRCA2 R2336H ES cells, olaparib, CellTiter-Glo viability; hits give high values. The gist of the method:
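Mouse BRCA2 R2336H ES cells were reverse-transfected with siRNA (20 nM final), treated at 48 h with 500 nM olaparib, and read by CellTiter-Glo after 72 h. Scores: MAD-based z per siRNA, median per gene, seed off-target correction.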
(ATP-based viability assays read luminescence as a measure of living cells.)
Regarding GCUUCUAAGCCGAAGGCCATT against Hist1h1d, the z-score is 0.442.

For CGAUGAUUCCAAGUUUGGCTT against Pinx1, the z-score is -0.772.

On to GGAUGAACAGGAGAAAGUCTT against Irak2, for which the z-score was 0.0975.

Take GGUUUUUGAGCCAUAUCCATT against 4632404H22Rik: the z-score is 0.625.

In the case of GCUACGAGAGGUCAUUUCCTT against Chrnb1, the z-score was 2.48 (active).

On to GGAUGCUACGUUCUGCUAGTT against Bcat2, for which the z-score was -0.76.

Regarding “GGAACAUUACAAAAGCUCUTT against Slfn1”, the z-score was -0.715.

With GGUCAUUUCAAGUGCUAAGTT against D7Ertd680e, the z-score is 1.01.

As to GGAUCGCUCAUGGAUAUUUTT against Fus, the z-score is -0.22 (active).

On to GGAACUGAUAACCAGCCAGTT against 1700029B21Rik, for which the z-score was -0.44.

In the case of GACAUUUGUAUGCAGUCAUTT against V1ri9, the z-score was 0.237.

For the sequence CCUUCAUUUAUUCUACGAGTT against LOC244556, the z-score was 0.476.

Turning to GGAUGUGGACUCAAAGAAATT against 1110001E17Rik, the z-score was 1.9 (active).

Turning to “GGCCUCCAGAAACAACUCGTT against Ndst2”, the z-score is 1.44.

For GGAGGUCCAGCUGUUCAUGTT against Kcnn4, the z-score was 2.89.

Turning to GGAAACAACGGAUCCAAAATT against Plcb3, the z-score is 2.47 (active).

Regarding GUCCAUCAGCAGCUCAAUGTT against Ifna5, the z-score was -0.126.

With GGGACUUUUUUUGAAUCCUTT against Ndrg3, the z-score is 0.835.

As to CGUGUGAGGUUUGUGAAAGTT against Gzmf, the z-score is -2.41.

Regarding GGUUCCAACAAUUGUAAAGTT against Chl1, the z-score is 2.35 (active).

With GCAUUUUGACCCAAGUGUUTT against Foxq1, the z-score is 0.0651.

On to GCGAACUCCUCUUUAGGCATT against Chrng, for which the z-score is -0.258 (active).

Turning to GGCCCAUUGAUCUGUGAUATT against Klk8, the z-score was -0.338.

Take “GCUUCUAAUUGGAGAUUGCTT against Ngfrap1”: the z-score was 1.44.

CCCUUCCAACAAUUAUACUTT against Tmem27: the z-score is 1.04.

With GGAGUGAAAUUUACUGGGUTT against Hdgfrp3, the z-score was 1.78.

With CCAGUUACGUUAAAAGCUUTT against D1Bwg0491e, the z-score is 0.00475.

Turning to GGGUUUUUUUUUUCCUUCCTT against Hsd17b1, the z-score is 1.88 (active).

In the case of GGCCAGCAGACUAUUUAUUTT against 1110021N07Rik, the z-score was -1.57.

“GCUUUACCUGCUCAGAAGCTT against Olfr520”: the z-score is 0.553.

Take GCAUGCAUGAUGGAUCUUCTT against Gabrb1: the z-score was -2.

On to GGACUUAUCGGUUAUCUUUTT against Nap1l2, for which the z-score is 0.654.

For the sequence GCGCAAGUACCUCAAGAGUTT against Grem2, the z-score is 0.717.

On to GGCUAAUGUAUCGUCUGAGTT against Asb16, for which the z-score is 0.422 (active).

For the sequence GCCAGGAUAUGGAUAUGCATT against 1520401A03Rik, the z-score was 1.47.

For the sequence “GGAGGUUUUGAUGGACUGUTT against 2610528H13Rik”, the z-score is -0.424.

Consider CGAAAGAAGGUGAGGGCUCTT against Ppp1r9a, for which the z-score is -0.95.

For “GGACUAUCAGGACCUUUUUTT against Dnajb3”, the z-score was -1.77.

Take “GGCAAAGUGAUAUUUUCAATT against Slc6a12”: the z-score is 1.85 (active).

On to “GGACGGACAUUUAUGACCCTT against Cpsf3”, for which the z-score is -0.072.

“CCUUGUAUCCUUAAUCCUCTT against Ppt1”: the z-score is 0.555.

Consider GGAAGAGAUGGAAUUAUUGTT against Sh3bp5, for which the z-score was -0.737.

With “CCUACUUCCUCCAUUUAGGTT against 5033413D22Rik”, the z-score was 1.42.

Take “GGACUGAGGAAGAAUUUAATT against Grp58”: the z-score was -0.954.

For GGUAUCUUCAAGUACAUGATT against BC011426, the z-score is 0.138.

For the sequence GCAUAUGGUCCACUAAAAATT against Kcnj4, the z-score is 0.316.

Take CCAUAGCACUAAAUCAGAUTT against 4933421G18Rik: the z-score was 0.387.

With GGAAAGGACCACCUAAGUUTT against Pde6g, the z-score was -2.22 (active).

For the sequence GCCAGUGCACUCCUCUUUUTT against Mmrp19, the z-score was 0.352.

Take GCCAGCAACAGGAUGAUAUTT against Prkwnk1: the z-score is -1.02.

In the case of GGAUAAUGGUAUCUACUUCTT against Cd79b, the z-score was -0.408.

GCCUCUGAGUUGCAUGAGUTT against Ppp2r5b: the z-score is 2.37 (active).

As for GAGAAUCCAGAACUCCAAUTT against Olfr952, the z-score was -0.963.

For GAUCACAGUCACGAUAUAATT against Prss19, the z-score was -1.28.

As for “GCUCUGCUAGUCAACUGCATT against Nrip2”, the z-score was 0.681.

On to GGGCUAAAGUAUAUCCAUUTT against Mapk1, for which the z-score was 1.14 (active).

As to CCCUAAUAGAACUAAUGAATT against Kpnb1, the z-score was -3.47.

On to CACGGGCAUCCUUGACUCCTT against Mbp, for which the z-score was 0.994.

Regarding GGUGUUUAAAGAUUUCGUUTT against Dhrs2, the z-score is 0.996.

CGAGGUGACCUACAAGAUUTT against AI481750: the z-score is 0.982.

On to CCAAAACAACCACAAGUAGTT against A930006D11, for which the z-score was -2.39.

Take GGAGAAGAAGAAAAGAACATT against Pom121: the z-score was -3.12.

On to GGCAUUGUGAAGCUGAAACTT against Ptpn9, for which the z-score was 1.93 (active).

In the case of CGGUGAAAAACCUAUGUAUTT against 1700028P14Rik, the z-score was 0.894.

As to GGAGAAACUGAUGACAGUGTT against Plcb3, the z-score is 1.47 (active).

On to CCAACUUUCUCUUAGGAAATT against Gm580, for which the z-score is 0.9.

Turning to GGCUCUCUUAGUUGUAUCATT against Mrpl35, the z-score was -1.03.
